Experimental data from PubChem BioAssay AID1159580 (chemical genetic matrix, 2015).
“And” between values parts separate entries of the source, which are not always exact repeats. Identical values can stand only once. In all, about 5,500 compounds went through this assay and about 2,000 (36%) were called active. About 18% were inconclusive and are not listed. No stated cut-off is given here; in the data, active means normalized growth mostly below about 0.91 (no sharp cut-off); inconclusive means no clear call, values can overlap the other calls; inactive means mostly above about 0.92. The list shows a part of the results.

Experiment: chemical genetic growth profiling, strain panel (AID 1159580);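 further: tested at 20 µM; growth read once vehicle control cultures reached saturation at 30 °C; 1 = growth at the plate median or of vehicle wells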
Conditions: growth OD
[1] = S. cerevisiae deletion strains, locus YBR229C, strain ROT2, stronger effect = lower value
[2] = S. cerevisiae deletion strains, locus YCL061C, strain MRC1, stronger effect = lower value
[3] = S. cerevisiae deletion strains, locus YDL101C, strain DUN1, stronger effect = lower value
[4] = S. cerevisiae deletion strains, locus YDL134C, strain PPH21, stronger effect = lower value
[5] = S. cerevisiae deletion strains, locus YDR150W, strain NUM1, stronger effect = lower value
[6] = S. cerevisiae deletion strains, locus YEL061C, strain CIN8, stronger effect = lower value
[7] = S. cerevisiae deletion strains, locus YGR078C, strain PAC10, stronger effect = lower value
[8] = S. cerevisiae deletion strains, locus YHR030C, strain SLT2, stronger effect = lower value
[9] = S. cerevisiae deletion strains, locus YHR087W, strain rtc3, stronger effect = lower value
[10] = S. cerevisiae deletion strains, locus YJR043C, strain POL32, stronger effect = lower value
[11] = S. cerevisiae deletion strains, locus YJR075W, strain HOC1, stronger effect = lower value
[12] = S. cerevisiae deletion strains, locus YLR039C, strain RIC1, stronger effect = lower value
[13] = S. cerevisiae deletion strains, locus YLR058C, strain SHM2 (second series), stronger effect = lower value
[14] = S. cerevisiae deletion strains, locus YLR085C, strain ARP6, stronger effect = lower value
[15] = S. cerevisiae deletion strains, locus YLR262C, strain YPT6, stronger effect = lower value
[16] = S. cerevisiae deletion strains, locus YML094W, strain GIM5, stronger effect = lower value
[17] = S. cerevisiae deletion strains, locus YMR219W, strain ESC1, stronger effect = lower value
[18] = S. cerevisiae deletion strains, locus YMR263W, strain SAP30, stronger effect = lower value
[19] = S. cerevisiae deletion strains, locus YMR307W, strain GAS1, stronger effect = lower value
[20] = S. cerevisiae deletion strains, locus YNL153C, strain GIM3, stronger effect = lower value
[21] = S. cerevisiae deletion strains, locus YNL298W, strain CLA4 (second series), stronger effect = lower value
[22] = S. cerevisiae deletion strains, locus YNL322C, strain KRE1, stronger effect = lower value
[23] = S. cerevisiae deletion strains, locus YNR030W, strain Alg12, stronger effect = lower value
[24] = S. cerevisiae deletion strains, locus YPL055C, strain LGE1, stronger effect = lower value
[25] = S. cerevisiae deletion strains, locus YPL241C, strain CIN2, stronger effect = lower value
[26] = S. cerevisiae deletion strains, locus YPR135W, strain CTF4, stronger effect = lower value

Measured: normalized growth

COc1ccc(-c2c(C(=O)O)sc(SC)c2C#N)cc1
inactive: S. cerevisiae deletion strains, locus YAL013W, strain DEP1, stronger effect = lower value 0.996 | [1] 0.998 | [2] 0.989 | [3] 1.01 | [4] 1.01 | [5] 1.07 | [6] 1.01 | [7] 1.01 | S. cerevisiae deletion strains, locus YGR229C, strain SMI1, stronger effect = lower value 1 | [8] 1.01 | [9] 0.997 | [10] 0.981 | [11] 1.01 | S. cerevisiae deletion strains, locus YKL190W, strain CNB1, stronger effect = lower value 1.01 | [12] 1.03 | [13] 0.994 | [14] 1.05 | [15] 1.04 | [16] 1.02 | [17] 1 | [18] 1.04 | [19] 1.06 | [20] 0.992 | [21] 1 | [22] 1 | [23] 1.01 | [24] 1.1 | [25] 1.01 | [26] 0.964

CSc1sc(-c2ccn[nH]2)c(-c2ccccc2)c1C#N
inactive: S. cerevisiae deletion strains, locus YAR019C, strain CDC15, stronger effect = lower value 0.982 | S. cerevisiae deletion strains, locus YBL105C, strain PKC1, stronger effect = lower value 0.981 | S. cerevisiae deletion strains, locus YBR135W, strain CKS1, stronger effect = lower value 0.975 | S. cerevisiae deletion strains, locus YBR136W, strain MEC1, stronger effect = lower value 0.975 | S. cerevisiae deletion strains, locus YBR160W, strain CDC28, stronger effect = lower value 0.992 | [1] 0.941 | [2] 0.981 | S. cerevisiae deletion strains, locus YDL017W, strain CDC7, stronger effect = lower value 0.994 | S. cerevisiae deletion strains, locus YDL028C, strain MPS1, stronger effect = lower value 0.983 | [3] 0.968 and 0.962 | S. cerevisiae deletion strains, locus YDL108W, strain KIN28, stronger effect = lower value 0.977 | S. cerevisiae deletion strains, locus YDL132W, strain cdc53, stronger effect = lower value 0.972 | S. cerevisiae deletion strains, locus YDL214C, strain PRR2, stronger effect = lower value 0.997 | S. cerevisiae deletion strains, locus YDR052C, strain DBF4, stronger effect = lower value 0.989 | S. cerevisiae deletion strains, locus YDR054C, strain cdc34, stronger effect = lower value 0.988 | [5] 0.974 | S. cerevisiae deletion strains, locus YDR226W, strain ADK1, stronger effect = lower value 0.976 | S. cerevisiae deletion strains, locus YDR477W, strain SNF1, stronger effect = lower value 0.984 | S. cerevisiae deletion strains, locus YER123W, strain YCK3, stronger effect = lower value 0.976 | S. cerevisiae deletion strains, locus YER133W, strain GLC7, stronger effect = lower value 0.987 | S. cerevisiae deletion strains, locus YFL009W, strain cdc4, stronger effect = lower value 0.97 | S. cerevisiae deletion strains, locus YFL029C, strain CAK1, stronger effect = lower value 0.975 | S. cerevisiae deletion strains, locus YFR003C, strain YPI1, stronger effect = lower value 0.976 | S. cerevisiae deletion strains, locus YFR019W, strain FAB1, stronger effect = lower value 0.973 | S. cerevisiae deletion strains, locus YFR028C, strain CDC14, stronger effect = lower value 0.974 | S. cerevisiae deletion strains, locus YGR040W, strain KSS1, stronger effect = lower value 0.998 | S. cerevisiae deletion strains, locus YGR052W, strain FMP48, stronger effect = lower value 0.998 | [7] 0.941 | S. cerevisiae deletion strains, locus YGR092W, strain DBF2, stronger effect = lower value 1 | S. cerevisiae deletion strains, locus YHR079C, strain IRE1, stronger effect = lower value 1.09 | S. cerevisiae deletion strains, locus YHR082C, strain KSP1, stronger effect = lower value 1.03 | [9] 0.914 | S. cerevisiae deletion strains, locus YHR205W, strain SCH9, stronger effect = lower value 0.997 | S. cerevisiae deletion strains, locus YIL147C, strain SLN1, stronger effect = lower value 0.979 | S. cerevisiae deletion strains, locus YJL095W, strain BCK1, stronger effect = lower value 0.974 | S. cerevisiae deletion strains, locus YJL128C, strain PBS2, stronger effect = lower value 0.957 | S. cerevisiae deletion strains, locus YJL157C, strain FAR1, stronger effect = lower value 0.986 | S. cerevisiae deletion strains, locus YJR016C, strain ILV3, stronger effect = lower value 0.978 | [10] 0.969 | S. cerevisiae deletion strains, locus YJR066W, strain TOR1 (second series), stronger effect = lower value 0.92 | S. cerevisiae deletion strains, locus YJR066W, strain TOR1, stronger effect = lower value 1.04 | [11] 0.944 | S. cerevisiae deletion strains, locus YKL048C, strain ELM1, stronger effect = lower value 0.984 | S. cerevisiae deletion strains, locus YKL067W, strain YNK1, stronger effect = lower value 0.992 | S. cerevisiae deletion strains, locus YKL101W, strain HSL1, stronger effect = lower value 0.976 | S. cerevisiae deletion strains, locus YKL193C, strain SDS22, stronger effect = lower value 0.983 | S. cerevisiae deletion strains, locus YKL203C, strain TOR2, stronger effect = lower value 1.04 | [12] 0.846 | [13] 0.975 | S. cerevisiae deletion strains, locus YLR133W, strain CKI1, stronger effect = lower value 0.968 | [15] 0.991 | S. cerevisiae deletion strains, locus YLR403W, strain SFP1, stronger effect = lower value 0.982 | S. cerevisiae deletion strains, locus YML070W, strain DAK1, stronger effect = lower value 0.984 | S. cerevisiae deletion strains, locus YMR001C, strain CDC5, stronger effect = lower value 0.993 | S. cerevisiae deletion strains, locus YMR205C, strain PFK2 (second series), stronger effect = lower value 0.97 | [17] 0.955 | [18] 0.939 | S. cerevisiae deletion strains, locus YMR277W, strain FCP1, stronger effect = lower value 0.984 | S. cerevisiae deletion strains, locus YNL006W, strain LST8, stronger effect = lower value 1 | S. cerevisiae deletion strains, locus YNL020C, strain ARK1, stronger effect = lower value 0.996 | [20] 0.979 | S. cerevisiae deletion strains, locus YNL161W, strain CBK1, stronger effect = lower value 0.991 | S. cerevisiae deletion strains, locus YNL183C, strain NPR1, stronger effect = lower value 1 | S. cerevisiae deletion strains, locus YNL207W, strain RIO2, stronger effect = lower value 0.96 | S. cerevisiae deletion strains, locus YNL222W, strain SSU72, stronger effect = lower value 0.977 | S. cerevisiae deletion strains, locus YNL307C, strain MCK1 (second series), stronger effect = lower value 1.01 | [22] 0.965 | S. cerevisiae deletion strains, locus YOL078W, strain AVO1, stronger effect = lower value 0.981 | S. cerevisiae deletion strains, locus YOL136C, strain PFK27, stronger effect = lower value 0.956 | S. cerevisiae deletion strains, locus YOR061W, strain CKA2, stronger effect = lower value 0.986 | S. cerevisiae deletion strains, locus YOR119C, strain RIO1, stronger effect = lower value 1.02 | S. cerevisiae deletion strains, locus YOR231W, strain MKK1, stronger effect = lower value 0.965 | S. cerevisiae deletion strains, locus YOR329C, strain SCD5, stronger effect = lower value 0.995 | S. cerevisiae deletion strains, locus YPL031C, strain PHO85, stronger effect = lower value 0.989 | [24] 0.875 | S. cerevisiae deletion strains, locus YPL153C, strain RAD53, stronger effect = lower value 0.971 | S. cerevisiae deletion strains, locus YPL204W, strain HRR25, stronger effect = lower value 0.958 | S. cerevisiae deletion strains, locus YPL209C, strain IPL1, stronger effect = lower value 0.978 | S. cerevisiae deletion strains, locus YPL256C, strain CLN2, stronger effect = lower value 1.04 | S. cerevisiae deletion strains, locus YPR025C, strain CCL1, stronger effect = lower value 0.989 | S. cerevisiae deletion strains, locus YPR106W, strain ISR1, stronger effect = lower value 0.986 | S. cerevisiae deletion strains, locus YPR111W, strain DBF20, stronger effect = lower value 0.954 | [26] 0.69 | S. cerevisiae deletion strains, strain NNK1, stronger effect = lower value 0.966 | S. cerevisiae deletion strains, strain TSCII, stronger effect = lower value 0.984
0.599 (active) and 1.06 (inactive): [8]
active: [4] 0.732 | [6] 0.827 | [14] 0.437 | S. cerevisiae deletion strains, locus YLR113W, strain HOG1, stronger effect = lower value 0.861 | [16] 0.789 | [19] 0.508 | [21] 0.735 | [23] 0.753 | [25] 0.758 | S. cerevisiae strains, strain wild type, stronger effect = lower value 0.911
